From PubChem BioAssay
The source made the active and inactive calls.

Assays:
Albumin (Bos taurus) = Albumin (Bos taurus) (UniProt P02769); test: bovine serum albumin binders on microarray, profiling panel, artefact control for SMM control protein annotation, biochemical, small-molecule microarray, Alexa647 label, 635/667 nm fluorescence (AID 1118); conditions: BSA-A647 binding, fluorescence 635 nm, higher = more signal;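 further: score merges 667 nm emission intensity and signal-to-noise per printed compound spot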
[1] = small-molecule microarray binders of probe aXIP, primary screen, biochemical, NeuroSMM set, 635/667 nm fluorescence (AID 1119); conditions: higher = more signal, called active from +8 up or from −8 down;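 further: probe is the protein aXip251-270 applied at 1 µg/mL to compound-printed slides; binding of probe to printed compounds measured as 667 nm fluorescence plus signal to noise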
[2] = small-molecule binders of probe aNOTCH3, primary screen, biochemical, small-molecule microarray, 635/667 nm fluorescence (AID 1120); conditions: higher = more signal;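 further: probe is a biotin-tagged antibody raised against NOTCH3 rather than NOTCH3 protein; score merges spot fluorescence near 667 nm with spot signal to noise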
[3] = small-molecule binders of probe aNOTCH2, primary screen, biochemical, small-molecule microarray, 635/667 nm fluorescence (AID 1121); conditions: higher = more signal;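 further: score merges feature fluorescence read at 667 nm with its signal to noise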
[4] = biological target: Carbonic anhydrase 2 (Homo sapiens) (UniProt P00918); test: CAII small-molecule binders, profiling panel, biochemical, small-molecule microarray, Alexa647-labelled CAII (AID 1122); conditions: CAII-A647 binding fluorescence, higher = more signal
[5] = COS7 lysate on small-molecule microarray, probe aHis, 635 nm (AID 1123); conditions: COS7 cell lysate, fluorescence, higher = more signal;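 further: z-score combines 667nm fluorescence intensity with signal-to-noise per printed compound spot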
[6] = compound binding in COS7 lysate, probe aLAP1, primary screen, cell lysate, small-molecule microarray (AID 1124); conditions: probe aLAP1, fluorescence, higher = more signal;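 further: lysate comes from COS7 cells expressing LAP1 and is applied at 0.3 µg/mL; score merges spot fluorescence near 667 nm with signal-to-noise over triplicate slides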
Sam68 (KHDRBS1) = test: Sam68 small-molecule binders, primary screen, biochemical, small-molecule microarray, 635 nm fluorescence (AID 1125); conditions: small-molecule microarray binding, higher = more signal;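 further: score merges 667 nm channel intensity with signal to noise over triplicate slides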
[7] = system: Chordin-like protein 2 (CHRDL2); test: CHRDL2 small-molecule binders, primary screen, biochemical, small-molecule microarray, 635 nm fluorescence (AID 1126); conditions: small-molecule microarray binding, fluorescence 635 nm; higher = more signal;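 further: printed compound slides probed with Chrdl2 protein at 4 µg/mL for 1 h at 4 C; score merges 667 nm emission intensity with signal to noise over three replicate slides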
[8] = biological target: Concanavalin-A (Canavalia ensiformis) (UniProt P02866); test: ConA small-molecule binders, primary screen, artefact control for SMM control protein annotation, biochemical, small-molecule microarray, Alexa647 label, 635 nm (AID 1127); conditions: ConA-A647 binding fluorescence, higher = more signal;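 further: z combines 667 nm emission intensity with signal-to-noise across three replicate slides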
Concanavalin-A (Canavalia ensiformis), sequence (P02866 whole entry, looked up): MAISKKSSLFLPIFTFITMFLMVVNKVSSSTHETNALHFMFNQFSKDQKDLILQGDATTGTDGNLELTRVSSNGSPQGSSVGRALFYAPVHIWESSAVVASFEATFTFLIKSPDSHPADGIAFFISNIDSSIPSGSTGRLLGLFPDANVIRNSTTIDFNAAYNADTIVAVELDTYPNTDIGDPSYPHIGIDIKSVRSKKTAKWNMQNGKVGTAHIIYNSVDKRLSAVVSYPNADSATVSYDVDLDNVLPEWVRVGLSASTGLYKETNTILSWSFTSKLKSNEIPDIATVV

Albumin (Bos taurus), sequence (P02769 whole entry, looked up): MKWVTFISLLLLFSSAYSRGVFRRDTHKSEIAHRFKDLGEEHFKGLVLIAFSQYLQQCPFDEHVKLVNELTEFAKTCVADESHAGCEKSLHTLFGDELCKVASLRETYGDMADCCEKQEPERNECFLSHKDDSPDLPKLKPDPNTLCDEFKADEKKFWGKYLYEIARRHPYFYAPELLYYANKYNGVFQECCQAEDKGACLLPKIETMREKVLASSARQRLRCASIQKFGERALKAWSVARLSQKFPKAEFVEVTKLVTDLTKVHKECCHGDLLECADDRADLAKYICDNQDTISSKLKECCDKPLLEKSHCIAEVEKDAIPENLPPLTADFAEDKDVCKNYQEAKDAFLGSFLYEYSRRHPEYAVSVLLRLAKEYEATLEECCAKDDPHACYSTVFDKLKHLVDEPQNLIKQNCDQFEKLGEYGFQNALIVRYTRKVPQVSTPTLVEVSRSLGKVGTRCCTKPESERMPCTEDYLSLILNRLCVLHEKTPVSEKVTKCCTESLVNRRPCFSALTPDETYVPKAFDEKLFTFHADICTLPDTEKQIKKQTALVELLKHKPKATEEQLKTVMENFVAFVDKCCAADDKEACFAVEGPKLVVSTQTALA

Compound	composite z-score (Albumin (Bos taurus))	composite Z-score [1]	composite z-score [2]	composite z-score [3]	composite z-score [4]	composite z-score [5]	composite z-score [6]	composite z-score (Sam68 (KHDRBS1))	composite z-score [7]	composite z-score [8]
Cc1ccccc1C(O)C1C=CC2C(=O)N(C)C(=O)C2N1Nc1ccccc1 (stereo not given)	1	0.0032 (inactive)	0.0674	-0.0168	0.821	2.05	0.415	1.23	-0.345	1.15
N#Cc1ccc(NN2C(C(O)c3cccs3)C=CC3C(=O)N(c4ccccc4)C(=O)C32)cc1 (stereo not given)	0.536	0.388 (inactive)	0.144	-0.0136	0.817	2.28	0.672	1.01	-0.0869	1.02
O=C1c2ccccc2[C@@]2(Cc3ccccc3N(Cc3ccccc3)C2=O)[C@H](c2ccc(CO)cc2)N1C1CCCCC1	-0.841	0.0066 (inactive)	-0.141	-0.14	0.416	1.03	0.432	0.689	0.685	1.01
COC(=O)[C@@]1(Cc2ccc(OC)cc2)[C@H]2c3cc(C(=O)N4CCCC4)n(Cc4cc(F)cc5c4OCOC5)c3C[C@H]2CN1C(=O)c1ccccc1	0.161	-0.0345 (inactive)	0.58	0.38	0.916	2.39	-0.429	-0.0061	-0.974	0.693
[N-]=[N+]=Nc1ccccc1[C@H]1OC(c2ccc(OCCCO)cc2)=N[C@@]1(CCS(=O)(=O)c1ccccc1)C(=O)O	0.622	0.254 (inactive)	-0.0647	0.0278	0.419	2.77	0.425	0.0569	-0.378	0.475
CC(C)CNC(=O)[C@@H]1c2ccccc2C(=O)N(Cc2cc(C(F)(F)F)cc(C(F)(F)F)c2)[C@H]1c1ccc(CO)cc1	-0.881	0.0089 (inactive)	0.0596	0.127	0.5	0.361	0.0574	-0.636	-0.629	-0.928
CCCCC(CC)C(O)C1C=CC2C(=O)N(c3ccccc3)C(=O)C2N1Nc1ccccc1 (stereo not given)	0.83	0.392 (inactive)	0.206	-0.122	0.665	2.28	0.297	0.883	-0.804	0.964
CN(C)CCCNC(=O)[C@@]1(Cc2ccccc2I)c2ccccc2C(=O)N(Cc2ccccc2C(F)(F)F)[C@H]1c1ccc(CO)cc1	-0.212	0.179 (inactive)	-0.286	-0.146	0.662	2.4	0.557	1.02	-1.07	-0.17
CCN(CC)c1ccc(N2CC=CC34O[C@@H]5C=CCCOC(=O)C5[C@H]3C(=O)N(CCCCCO)[C@@H]4C2=O)cc1 (stereo not given in full)	-0.515	1.07 (inactive)	0.0522	0.396	0.285	0.395	0.483	0.13	-0.218	-0.459
COCCOC(=O)N1C(=O)[C@@]2(c3cc(C#CC4=CCCCC4)ccc31)[C@H](C(=O)NC[C@H](O)c1ccccc1)[C@H]1C(=O)O[C@H](c3ccccc3)[C@H](c3ccccc3)N1[C@@H]2c1ccc(O)cc1	0.112	0.0886 (inactive)	0.184	0.103	0.521	0.824	0.992	1.29	1.12	1
CC(C)NC(=O)[C@@]1(Cc2ccccc2I)c2ccccc2C(=O)N(Cc2ccccc2)[C@H]1c1ccc(CO)cc1	0.162	1.17 (inactive)	0.204	-0.0608	0.481	1.96	0.206	1.29	0.325	0.968
C=CCN1C(=O)[C@]2(O[C@H](CCO)[C@@H]([Si](C)(C)c3ccc(OC)cc3)[C@@H]2C)c2cc(NC(=O)[C@H](C)O)ccc21	0.851	1.31 (inactive)	0.0203	-0.0666	0.56	1.39	0.371	1.31	0.174	1.01
